What all share (experiment): NCI-60 one-dose screen, 48 h (100 = growth as untreated, 0 = no growth, -100 = all killed)
Test [1] deals with HCT-15 colon. The following applies: 10 µM.
Test [2] has as its system HT29 colon. To be noted: 10 µM.
The subject of test [3] is SNB-75 CNS. The following applies: 10 µM.
For test [4], the system named is SNB-19 CNS. To be noted: 10 µM.
Test [5] deals with U251 CNS. The following applies: 10 µM.
Test [6] has as its system PC-3 prostate. To be noted: 10 µM.
The test system of test [7] is SK-MEL-5 melanoma. To be noted: 10 µM.
In test [8] the test system is UACC-62 melanoma. To be noted: 10 µM unless noted.
Test [9] relates to LOX IMVI melanoma. To be noted: 10 µM.
The test system of test [10] is SK-MEL-28 melanoma. To be noted: 10 µM.

About 83,000 compounds went through this panel and 20% of them were active in at least one assay; those are over-represented in the sample as a whole.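 Growth was measured after 48 h exposure to one concentration of compound in 96-well plates. Values under 10 count as active.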 Unmarked numbers belong to inactive results. Active and inactive are the calls of the source.

For `CN(C)c1ccc(CNC(C(=O)c2ccccc2)c2ccccc2)cc1` (stereo not given), the growth in [1] was 96.9%; in test [2], 82.6%; in test [3], 90.4%; in [4] it was 107%; in [5] it was 94.1%; in test [6] it was 85.7%. The growth in test [7] was 56.2%; in [8] it was 99.2%; in test [9] it was 95.1%; in [10], 94.2%.
Take `CCCC(=O)c1cc(C)ccc1OC`: the growth in test [1] is 100%; in test [2], 107%; in test [3], 94.9%; in test [4], 114%; in [5], 115%; in test [6], 91.3%. The growth in test [7] is 104%; in test [8], 95.5%; in test [9], 109%; in test [10], 105%.
For the compound `COC(=O)c1ccccc1N(C)C`, the growth was 103% in test [1]; 94.8% in [2]; 93.3% in test [3]; 98.8% in test [4]; 112% in test [5]; 100% in [6]. The growth in [7] is 101%; in [8], 105%; in test [9], 94.5%; in test [10] it was 103%.
As for `Nc1ccc(N)c([N+](=O)[O-])c1`, the growth in test [1] is 109%; in test [2] it was 121%; in test [3], 102%; in [4], 99.5%; in [5], 107%; in test [6], 102%. The growth in [7] was 95.2%; in test [8] it was 98.5%; in test [9] it was 100%; in [10], 115%.
For the compound `O=C1c2ccccc2C(=O)N1OCc1ccccc1`, the growth in [1] is 109%; in test [2], 103%; in test [3], 83.6%; in test [4] it was 112%; in test [5], 113%; in test [6], 77.7%. Moreover, the growth is 110% in test [7], 108% in test [8], 109% in [9] and 113% in test [10].
Turning to `O=C1C=CC(=O)N1c1ccc(I)cc1Cl`, the growth in [1] is 99.9%; in test [2] it was 100%; in [3], 103%; in test [4], 98.4%; in test [5] it was 99.5%; in [6] it was 75.7%. For the same compound, the growth in test [7] was 102%; in test [8], 104%; in [9] it was 101%; in test [10] it was 107%.
With `O=[N+]([O-])c1ccc(Cl)c(S(=O)(=O)O)c1`, the growth in test [1] is 96.6%; in [2] it was 138%; in [3], 85.8%; in test [4], 106%; in test [5], 111%; in [6], 108%. Moreover, the growth is 104% in test [7], 105% in [8], 102% in test [9] and 111% in test [10].
On to `COc1ccccc1NC(=O)c1cc2cc(Br)ccc2cc1O`, for which the growth in test [1] is 7.97% (active); in [2], 72.8%; in test [3], 12.4%; in test [4], 27.3%; in [5], 8.67% (active); in test [6], -35.3% (active). The growth in test [7] is -74.6% (active); in [8], 24.3%; in test [9], 3.26% (active); in [10], 34.6%.
Take `O=[N+]([O-])c1ccc(O)c(S(=O)(=O)O)c1`: the growth in test [1] is 98.1%; in test [2], 104%; in [3], 98.6%; in test [4] it was 105%; in test [5] it was 102%; in [6], 97.3%. The growth is 121% in test [7], 97.5% in test [8], 98.2% in test [9] and 116% in [10].
As to `NC(=O)NC(=O)c1ccc(Cl)cc1`, the growth is 105% in test [1]; 94.3% in test [2]; 93.6% in [3]; 111% in [4]; 106% in [5]; 96.5% in test [6]. The growth in [7] was 107%; in test [8], 96.1%; in test [9] it was 103%; in test [10], 119%.
`N#CC1(Nc2ccc3c4c(cccc24)CC3)CCCCC1`: the growth in test [1] was 106%; in [2], 89.1%; in test [3], 78.6%; in [4], 107%; in [5], 99.8%; in test [6] it was 90.8%. Besides, the growth in test [7] was 91.6%; in test [8], 106%; in test [9], 97.6%; in test [10], 103%.
In the case of `O=C(c1ccc(Cl)cc1)c1ccccc1Cl`, the growth is 95.8% in test [1]; 101% in test [2]; 100% in test [3]; 85.1% in test [4]; 98.3% in [5]; 93.4% in test [6]. Besides, the growth in [7] was 94.5%; in test [8] it was 87.7%; in test [9] it was 96.2%; in test [10] it was 129%.
In the case of `COc1cc(CN)ccc1O`, the growth in test [1] was 111%; in test [2], 91.8%; in [3], 88.8%; in test [4], 94.9%; in test [5], 96%; in test [6] it was 100%. Also, the growth was 102% in test [7], 90.1% in [8], 89.8% in test [9] and 117% in test [10].
With `CC1CCCCN1C(=S)Nc1ccc(S(=O)(=O)N2CCCCC2)cc1` (stereo not given), the growth is 99.2% in [1]; 94% in test [2]; 129% in test [3]; 109% in [4]; 95.7% in test [5]; 83% in test [6]. For the same compound, the growth in test [7] was 103%; in test [8], 95.6%; in test [9] it was 105%; in test [10], 98.6%.
`C=CCNc1ccccc1`: the growth in test [1] was 106%; in [2] it was 98.4%; in test [3], 82.7%; in test [4], 91.5%; in test [5], 106%; in test [6] it was 85.2%. Further, the growth in test [7] was 102%; in [8], 89.9%; in test [9], 93.7%; in test [10], 99.9%.

(Values after PubChem BioAssay (NCI).)
